In PubChem BioAssay (NCI) one finds growth data, which are given here for 14 molecules.

Test systems include NCI-H23 lung; NCI-H226 lung; NCI-H322M lung; HOP-62 NSCLC; NCI-H460 lung; HOP-92 NSCLC; NCI-H522 lung; A549/ATCC NSCLC; 786-0 renal; COLO 205 colon.
Common to all, as to assay: NCI-60 one-dose screen, 48 h (100 = growth as untreated, 0 = no growth, -100 = all killed)
Common to all, as to conditions: 10 µM unless noted

Compounds without any hit were thinned out: in the full panel of roughly 83,000, 20% have a hit.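 Interpretation: 100, growth as untreated; towards 0, rising growth inhibition; 0, no net growth; 0 to -100, cell death. Compounds scoring below 10 were considered active.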 Values without a mark were called inactive. Activity calls are given as the source filed them.

`FC(F)(F)C1=NNC(c2ccc3ccccc3c2)=NN1`: the growth with NCI-H23 lung is 94.2%; with NCI-H226 lung, 87.4%; in the assay with NCI-H322M lung, 103%; in the assay with HOP-62 NSCLC it was 106%; in the assay on NCI-H460 lung, 101%; with HOP-92 NSCLC it was 95.6%. In addition, the growth is 97.2% in the assay with NCI-H522 lung, 102% with A549/ATCC NSCLC, 107% in the assay on 786-0 renal and 105% in the assay with COLO 205 colon.

On to `c1ccc(-c2[nH]c3ccccc3c2-c2ccccc2)cc1`, for which the growth is 82% in the assay on NCI-H23 lung; 91.4% with NCI-H226 lung; 82.2% with NCI-H322M lung; 90% with HOP-62 NSCLC; 82.5% with NCI-H460 lung; 8.71% (active) with HOP-92 NSCLC. The growth is 91.8% in the assay on NCI-H522 lung, 84.5% in the assay on A549/ATCC NSCLC, 83.9% with 786-0 renal and 107% in the assay on COLO 205 colon.

For the molecule `CNC(=O)c1cc(Oc2ccc(NC(=O)c3nc(S(C)(=O)=O)n(C)c3-c3ccc(F)cc3)cc2)ccn1`, the growth with NCI-H23 lung was 79.1%; in the assay on NCI-H226 lung it was 87.4%; with NCI-H322M lung, 62.5%; in the assay on HOP-62 NSCLC, 91.3%; with NCI-H460 lung it was 59.4%; in the assay with HOP-92 NSCLC, 77.3%. Besides, the growth in the assay with NCI-H522 lung is 84.5%; in the assay with A549/ATCC NSCLC it was 82.5%; in the assay with 786-0 renal, 75.4%; in the assay on COLO 205 colon, 59.4%.

Take `COc1ccc2[nH]c(O)c(/C=c3/ccc4c(c3)N=C(c3ccc(F)cc3)N=4)c2c1`: the growth was 71.7% in the assay on NCI-H23 lung; 85.4% in the assay with NCI-H226 lung; 49.4% with NCI-H322M lung; 34.2% with HOP-62 NSCLC; 36.9% in the assay with NCI-H460 lung; 4.86% (active) in the assay on HOP-92 NSCLC. The growth in the assay on NCI-H522 lung is 81%; with A549/ATCC NSCLC it was 37.6%; in the assay on 786-0 renal, -30.1% (active); in the assay with COLO 205 colon it was 72.9%.

Regarding `O=C1OCC2=C1C(c1cccc(Br)c1)c1cc3c(cc1N2CCO)OCCO3` (configuration not stated), the growth in the assay with NCI-H23 lung was 27.5%; in the assay on NCI-H226 lung it was -4.52% (active); in the assay on NCI-H322M lung, 35%; with HOP-62 NSCLC, 28.7%; in the assay with NCI-H460 lung it was 0.468% (active); in the assay with HOP-92 NSCLC it was 25.2%. In addition, the growth was -11.5% (active) with NCI-H522 lung, 13.5% with A549/ATCC NSCLC, 21.8% with 786-0 renal and -24.5% (active) with COLO 205 colon.

As to `COc1cc(C(=O)/C=C/c2cn(-c3ccccc3)nc2-c2cccc(Nc3ccnc4cc(Cl)ccc34)c2)cc(OC)c1OC`, the growth was 100% with NCI-H23 lung; 98.1% in the assay on NCI-H226 lung; 88.1% in the assay with NCI-H322M lung; 78.2% in the assay on HOP-62 NSCLC; 90.5% with NCI-H460 lung; 73.3% in the assay on HOP-92 NSCLC. In addition, the growth in the assay on NCI-H522 lung is 106%; in the assay with A549/ATCC NSCLC it was 91.5%; in the assay with 786-0 renal, 89%; in the assay with COLO 205 colon, 88.9%.

For `COc1cc(Nc2ccnc3ccc(Br)cc23)cc(OC)c1OC`, the growth in the assay on NCI-H23 lung was 53.8%; with NCI-H226 lung it was 78.8%; with NCI-H322M lung, 63.5%; in the assay on HOP-62 NSCLC it was 23.2%; in the assay with NCI-H460 lung it was 7.02% (active); with HOP-92 NSCLC, 49%. Further, the growth in the assay on NCI-H522 lung is -17.8% (active); with A549/ATCC NSCLC, 37.5%; in the assay with COLO 205 colon, 39%.

`COC(=O)c1cc2oc(/C=N/NC(=O)c3cc4oc(-c5cccc(C(F)(F)F)c5)cc4[nH]3)cc2n1Cc1ccccc1`: the growth with NCI-H23 lung is 93.1%; in the assay with NCI-H226 lung it was 109%; with NCI-H322M lung, 88%; in the assay on HOP-62 NSCLC, -2.75% (active); with NCI-H460 lung, 107%; in the assay on HOP-92 NSCLC, 78.1%. Further, the growth in the assay on NCI-H522 lung is 97.4%; in the assay on A549/ATCC NSCLC, 20.6%; in the assay on COLO 205 colon it was 118%.

Take `COc1ccc2[nH]cc(/C=C3\C(=O)Nc4ccccc43)c2c1`: the growth is 42.3% in the assay on NCI-H23 lung; 62.1% in the assay on NCI-H226 lung; 37.8% with NCI-H322M lung; 28.8% in the assay on HOP-62 NSCLC; 26% with NCI-H460 lung; 31.3% in the assay with HOP-92 NSCLC. Besides, the growth in the assay on NCI-H522 lung was 17.5%; with A549/ATCC NSCLC it was 26.5%; in the assay with 786-0 renal, 53.8%; in the assay on COLO 205 colon, 40.6%.

For `O=C1Cc2c([nH]c3ccc([N+](=O)[O-])cc23)-c2ccccc2N1`, the growth is 2.05% (active) in the assay with NCI-H23 lung; 27.1% in the assay with NCI-H226 lung; 18.3% in the assay on NCI-H322M lung; 17.8% in the assay with HOP-62 NSCLC; 6.76% (active) with NCI-H460 lung; -17.1% (active) in the assay with HOP-92 NSCLC. Besides, the growth with NCI-H522 lung was 0.987% (active); in the assay on A549/ATCC NSCLC, 18.5%; in the assay with 786-0 renal it was 7.56% (active); with COLO 205 colon, -58.1% (active).

As for `Cc1c(O)c(=O)n(-c2ccccc2)n1C`, the growth in the assay with NCI-H23 lung is 101%; with NCI-H226 lung it was 100%; in the assay with NCI-H322M lung it was 108%; in the assay on HOP-62 NSCLC, 100%; with NCI-H460 lung it was 118%; in the assay on HOP-92 NSCLC it was 96.3%. The growth was 110% with NCI-H522 lung, 105% with A549/ATCC NSCLC, 101% with 786-0 renal and 111% in the assay with COLO 205 colon.

Turning to `COc1ccc(-c2nc3ccc(Cc4ccc5nc(-c6ccc(OC)cc6)[nH]c5c4)cc3[nH]2)cc1`, the growth is -17.9% (active) with NCI-H23 lung; 90.6% in the assay with NCI-H226 lung; 97.7% in the assay on NCI-H322M lung; 49.1% in the assay on HOP-62 NSCLC; 69.1% in the assay with NCI-H460 lung; 77.9% in the assay with HOP-92 NSCLC. In addition, the growth with NCI-H522 lung was -13.4% (active); in the assay with A549/ATCC NSCLC, 48.5%; with 786-0 renal it was 89.5%; with COLO 205 colon it was 5.61% (active).

For `COc1ccc(C2=NN(C=O)C(c3ccc(OS(=O)(=O)c4ccc(C)cc4)c(OC)c3)C2)cc1` (configuration not stated), the growth with NCI-H23 lung is 37.8%; in the assay with NCI-H226 lung it was 67.4%; in the assay on NCI-H322M lung, 99.9%; in the assay with HOP-62 NSCLC, 61.3%; in the assay on NCI-H460 lung, 62.8%; in the assay on HOP-92 NSCLC, 32.8%. Further, the growth in the assay with NCI-H522 lung was 21.3%; in the assay with A549/ATCC NSCLC it was 42.6%; with 786-0 renal it was 78.1%; in the assay on COLO 205 colon it was 63.3%.

In the case of `Oc1ccc(-c2cnc(-c3ccccc3)[nH]2)c(O)c1`, the growth in the assay with NCI-H23 lung was 108%; in the assay with NCI-H226 lung, 86.2%; in the assay on NCI-H322M lung, 94.9%; in the assay with HOP-62 NSCLC, -12.1% (active); in the assay on NCI-H460 lung, 110%; with HOP-92 NSCLC it was 58.7%. Also, the figures for the growth in the assay on NCI-H522 lung, in the assay on A549/ATCC NSCLC and in the assay with COLO 205 colon were 99.8%, 24.8% and 117%, respectively.
